Measured values taken from PubChem BioAssay (NCATS).
Records with an inconclusive call do not appear. Calls of active or inactive are those of the source. Calls come from the whole dose curve; as a rule, active = well fitted curve in the direction sought with a large enough effect; inconclusive = small, poorly fitted or top-dose-only effect, or another doubt; inactive = no such curve, though single readings can be large; an effect the other way counts as inactive or inconclusive.

Tests used:
[1] = Quantitative High-Throughput drug screen in 47 multiple myeloma cell lines against the NCATS MIPE library collection: KMM1_JCRB cell viability assay (AID 1918960); note: nearly all actives have a fitted effect of over 30% in size
Method in brief: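 Myeloma cells, 500 per well, were exposed to MIPE 4.0 drugs by pin transfer for 48 h at 37 °C, 5% CO2. Viability was read as ATP luminescence with CellTiter-Glo, normalised to DMSO-only (100%) and medium-only (0%) wells.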

[2] = Quantitative High-Throughput drug screen in 47 multiple myeloma cell lines against the NCATS MIPE library collection: KHM11_PLB cell viability assay (AID 1918962); note: nearly all actives have a fitted effect of over 35% in size
Method in brief: (§1)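 Primary qHTS used for cherry-picking: cells at 500/well, library compounds for 48 h (37C, 5% CO2), luminescent ATP assay.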

[3] = Quantitative High-Throughput drug screen in 47 multiple myeloma cell lines against the NCATS MIPE library collection: JJN3_DSMZ cell viability assay (AID 1918966; note: nearly all actives have a fitted effect of over 50% in size)
Method in brief: (§2)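 Inhibition of cell viability is measured here. Each line was plated at 500 cells per well, treated with MIPE 4.0 drugs, kept 48 hours at 37C, then assayed for ATP content by CellTiter-Glo luminescence.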

[4] = Quantitative High-Throughput drug screen in 47 multiple myeloma cell lines against the NCATS MIPE library collection: H1112_PLB cell viability assay (AID 1918967; note: nearly all actives have a fitted effect of over 30% in size)
Method in brief: as §2

[5] = Quantitative High-Throughput drug screen in 47 multiple myeloma cell lines against the NCATS MIPE library collection: Karpas25_ECACC cell viability assay (AID 1918968; note: nearly all actives have a fitted effect of over 35% in size)
Method in brief: as §2

[6] = Quantitative High-Throughput drug screen in 47 multiple myeloma cell lines against the NCATS MIPE library collection: KMS12BM_JCRB cell viability assay (AID 1918971); note: nearly all actives have a fitted effect of over 35% in size
Method in brief: (§3)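 Steps: seed 500 cells per well; pin-transfer MIPE 4.0 library; incubate 48 h at 37C, 5% CO2, humidified; add CellTiter-Glo, 5 min room temperature; read luminescence.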

[7] = Quantitative High-Throughput drug screen in 47 multiple myeloma cell lines against the NCATS MIPE library collection: KMS12PE_JCRB cell viability assay (AID 1918972); note: nearly all actives have a fitted effect of over 30% in size
Method in brief: (§4)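 We plated 500 myeloma cells per well, pinned in MIPE 4.0 compounds, and incubated for 48 hours at 37C. ATP was then quantified with CellTiter-Glo, with DMSO and media-only wells defining 100% and 0%.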

[8] = Quantitative High-Throughput drug screen in 47 multiple myeloma cell lines against the NCATS MIPE library collection: MOLP8_DSMZ cell viability assay (AID 1918977); note: nearly all actives have a fitted effect of over 45% in size
Method in brief: (§5)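 Plated at 500 cells per well, myeloma lines received MIPE 4.0 compounds by pin tool. Following 48 h culture at 37 °C, CellTiter-Glo luminescence gave viability relative to DMSO and media-only controls.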

[9] = Quantitative High-Throughput drug screen in 47 multiple myeloma cell lines against the NCATS MIPE library collection: NCIH929_DSMZ cell viability assay (AID 1918978); note: nearly all actives have a fitted effect of over 35% in size
Method in brief: as §5

[10] = Quantitative High-Throughput drug screen in 47 multiple myeloma cell lines against the NCATS MIPE library collection: OCIMY1_PLB cell viability assay (AID 1918979); note: nearly all actives have a fitted effect of over 35% in size
Method in brief: as §5

[11] = Quantitative High-Throughput drug screen in 47 multiple myeloma cell lines against the NCATS MIPE library collection: MM1S_ATCC cell viability assay (AID 1918980); note: nearly all actives have a fitted effect of over 45% in size
Method in brief: as §5

[12] = Quantitative High-Throughput drug screen in 47 multiple myeloma cell lines against the NCATS MIPE library collection: Karpas417_ECACC cell viability assay (AID 1918961); settings: Karpas417 myeloma viability, CellTiter-Glo ATP luminescence, 48 h; viability (% of DMSO): at 45.8 µM (top of the series)
Method in brief: as §4

[13] = Quantitative High-Throughput drug screen in 47 multiple myeloma cell lines against the NCATS MIPE library collection: JIM3_ECACC cell viability assay (AID 1918963; note: nearly all actives have a fitted effect of over 35% in size)
Method in brief: as §1

[14] = Quantitative High-Throughput drug screen in 47 multiple myeloma cell lines against the NCATS MIPE library collection: KMS27_JCRB cell viability assay (AID 1918970); note: nearly all actives have a fitted effect of over 30% in size
Method in brief: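 KMS27_JCRB myeloma cells, 500 per well, exposed 48 h at 37 C, 5% CO2 to MIPE 4.0 compounds. Viability from ATP by CellTiter-Glo luminescence, normalized to DMSO (100%) and medium-only (0%) wells.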

[15] = Quantitative High-Throughput drug screen in 47 multiple myeloma cell lines against the NCATS MIPE library collection: KMS20_JCRB cell viability assay (AID 1918973); note: nearly all actives have a fitted effect of over 45% in size
Method in brief: as §2

[16] = Quantitative High-Throughput drug screen in 47 multiple myeloma cell lines against the NCATS MIPE library collection: KMS26_JCRB cell viability assay (AID 1918975); note: nearly all actives have a fitted effect of over 45% in size
Method in brief: as §3

[17] = Quantitative High-Throughput drug screen in 47 multiple myeloma cell lines against the NCATS MIPE library collection: INA6_PLB cell viability assay (AID 1918965; note: nearly all actives have a fitted effect of over 55% in size)
Method in brief: as §4

[18] = Quantitative High-Throughput drug screen in 47 multiple myeloma cell lines against the NCATS MIPE library collection: MMM1_PLB cell viability assay (AID 1918976); note: nearly all actives have a fitted effect of over 35% in size
Method in brief: as §5

[19] = Quantitative High-Throughput drug screen in 47 multiple myeloma cell lines against the NCATS MIPE library collection: KMS21BM_JCRB cell viability assay (AID 1918974); settings: ATP luminescence, 48 h; viability: at 45.8 µM (top of the series)
Method in brief: as §2

Measured: Potency
Potency is the fitted concentration of half-maximal effect.

O=S(=O)(F)Cc1ccccc1
active: [2] 9.35 µM | [5] 2.64 µM | [11] 0.0418 µM
inactive: [1] | [3] | [4] | [6] | [7] | [8] | [9] | [10]

CCN1CCN(C(=O)Cc2ccc(Nc3ncc(F)c(Nc4ccc(C(=O)Nc5ccccc5Cl)cc4)n3)cc2)CC1
active: [1] 2.64 µM | [12] 2.96 µM | [2] 2.35 µM | [13] 3.72 µM | [3] 7.43 µM | [4] 6.62 µM | [5] 2.35 µM | [14] 2.96 µM | [6] 7.43 µM | [7] 1.05 µM | [15] 1.18 µM | [16] 8.33 µM | [8] 7.43 µM | [9] 2.64 µM | [10] 7.43 µM | [11] 5.9 µM

O=S(=O)(CC1CS1)c1ccc(Oc2ccccc2)cc1 (stereo unspecified)
active: [1] 5.9 µM | [12] 9.35 µM | [13] 16.6 µM | [17] 14.8 µM | [3] 11.8 µM | [5] 16.6 µM | [6] 26.4 µM | [7] 3.72 µM | [15] 14.8 µM | [16] 26.4 µM | [18] 16.6 µM | [8] 16.6 µM | [9] 16.6 µM | [11] 14.8 µM

COc1ccc2c(c1)CN(C)CC2c1ccc(Cl)c(Cl)c1 (stereo unspecified)
inactive: [10]
active: [1] 14.8 µM | [12] 14.8 µM | [17] 23.5 µM | [5] 0.209 µM | [14] 16.6 µM | [6] 20.9 µM | [7] 23.5 µM | [19] 4.18 µM | [9] 16.6 µM | [11] 0.0833 µM

CCOC(=O)Nc1ccc(NCc2ccc(F)cc2)cc1N
inactive: [12] | [13] | [19] | [16] | [18] | [8] | [10]
active: [1] 6.62 µM | [7] 3.32 µM | [9] 14.8 µM | [11] 18.7 µM

O=C(N[C@H]1CN2CCC1CC2)c1ccc(Cl)cc1
active: [19] 37.2 µM | [11] 2.96 µM
inactive: [1] | [2] | [13] | [6] | [16]

CCOP(=O)(OCC)C(C)NC(=O)N(CCCl)N=O (stereo unspecified)
inactive: [1] | [12] | [13] | [3] | [5] | [14] | [7] | [9] | [10]

CC(C)[C@]12O[C@@H]1[C@@H]1O[C@]13[C@]1(O[C@H]1C[C@@H]1C4=C(CC[C@@]13C)C(=O)OC4)[C@H]2O
not listed: [2] | [4] | [17]
inactive: all other assays above

O=c1[nH]c2ccc(Cl)cc2c(N[C@@H]2CN3CCC2CC3)c1-c1nc2ccccc2[nH]1
active: [1] 0.0469 µM | [12] 0.332 µM | [13] 0.0743 µM | [17] 0.0332 µM | [3] 1.05 µM | [4] 0.418 µM | [5] 0.235 µM | [14] 0.187 µM | [6] 1.66 µM | [7] 0.0833 µM | [15] 0.166 µM | [19] 0.0264 µM | [16] 2.64 µM | [18] 6.62 µM | [8] 0.743 µM | [9] 0.148 µM | [10] 4.69 µM | [11] 0.0743 µM

O=C1C=CC[C@@H]2[C@H]3CCCN4CCC[C@@H](CN12)[C@@H]34
active: [11] 20.9 µM
inactive: [1] | [12] | [13] | [7] | [15] | [10]

Cc1ccccc1-n1c(Cn2cnc3c(N)ncnc32)nc2cccc(C)c2c1=O
active: [1] 0.372 µM | [12] 0.132 µM | [13] 1.05 µM | [17] 0.935 µM | [3] 0.833 µM | [5] 0.187 µM | [14] 0.296 µM | [6] 1.48 µM | [7] 0.264 µM | [15] 0.296 µM | [19] 0.235 µM | [16] 2.96 µM | [18] 0.166 µM | [8] 0.0743 µM | [9] 0.0418 µM | [11] 0.526 µM

CC[C@@H](C(N)=O)N1CCCC1=O
inactive: [1] | [2] | [13] | [3] | [4] | [5] | [7] | [15] | [8] | [10]

C[C@@H]1CC[C@@]2(OC1)O[C@H]1C[C@H]3[C@@H]4CC=C5C[C@@H](O[C@@H]6O[C@H](CO)[C@@H](O[C@@H]7O[C@@H](C)[C@H](O)[C@@H](O)[C@@H]7O)[C@H](O)[C@@H]6O[C@@H]6O[C@@H](C)[C@H](O)[C@@H](O)[C@@H]6O)CC[C@]5(C)[C@@H]4CC[C@]3(C)[C@@H]1[C@H]2C
active: [1] 2.64 µM | [12] 1.05 µM | [13] 3.72 µM | [3] 2.35 µM | [5] 3.32 µM | [14] 0.935 µM | [6] 2.64 µM | [7] 1.32 µM | [15] 4.18 µM | [19] 1.48 µM | [16] 2.35 µM | [18] 2.35 µM | [8] 1.87 µM | [9] 4.18 µM | [10] 1.66 µM
